# PubChem BioAssay (NCI)
# The panel holds about 83,000 compounds, 20% with a hit somewhere; the sample as a whole holds those more often.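 Single-concentration screen, 48 h exposure, 96-well plates. Endpoint: percent growth. Below 10 = active.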 Unmarked numbers belong to inactive results. Active and inactive are the calls of the source.
# Tested on: HL-60(TB) leukemia
# Experiment: NCI-60 one-dose screen, 48 h (100 = growth as untreated, 0 = no growth, -100 = all killed)
# Conditions: 10 µM unless noted
row,SMILES,growth
1,COc1ccc(CCNC=O)cc1OC,96.9%
2,COc1ccc(CCN2CCC(Nc3nc4ccccc4n3Cc3ccc(F)cc3)CC2)cc1,-53.5% (active)
3,O=C1C(Br)=CC2C1C1C3CCC3C2(Br)C12OCCO2 (stereo not given),-6.23% (active)
4,O=COCCCc1ccccc1,106%
5,C=C(C)[C@@H]1CC[C@]2(c3nnc(-c4ccncc4)o3)CC[C@]3(C)[C@H](CC[C@@H]4[C@@]5(C)CCC(=O)NC(C)(C)[C@@H]5CC[C@]43C)[C@@H]12,115%
6,CCN1CCN(C(=O)[C@]23CCC(C)(C)C[C@@H]2C2=CC[C@@H]4[C@@]5(C)C/C(=C/c6ccncc6)C(=O)C(C)(C)[C@@H]5CC[C@@]4(C)[C@]2(C)CC3)CC1,-33.8% (active)
7,CNc1nc2ncn(C)c2c(=O)[nH]1,91.5%
8,O=C(O)COc1ccc(Cl)cc1C1CCCCC1,116%
9,Cc1ccc(S(=O)(=O)N2CCC(C(=O)Nc3ccc(F)cc3F)CC2)cc1,88.2%
10,O=C(CCCCCCSc1nc(-c2ccccc2)cc(-c2ccc(Cl)cc2)n1)NO,-37.5% (active)
11,COc1ccc(C(=O)Nc2ccc3nc(N4CCCCC4)cc(C)c3c2)cc1OC,60.3%
12,C[C@]12CC[C@@H]3c4cc(OC(F)F)c(OS(N)(=O)=O)cc4CC[C@H]3[C@@H]1CC[C@@H]2OS(N)(=O)=O,13.1%
13,COc1ccc(C(=O)/C=C/c2cc(-c3cc(OC)c(OC)c(OC)c3)n[nH]2)cc1OC,3.15% (active)
14,O=C1C=CC(=CC=C2C=CN(CCCCCCCCCCCO)C=C2)C=C1,4.05% (active)
15,Fc1ccc(Nc2ncnc3ccc(-c4cn[nH]c4)cc23)cc1Cl,83.7%
16,CC[C@H](Nc1nc(N)nc(N)c1Cl)c1nc2cccc(NCc3ccc(C(=O)NO)cc3)c2c(=O)n1-c1ccccc1,-34.7% (active)
17,CCN(CC)CCN1CC(=O)Nc2cc(Cl)ccc21,98.9%
18,Nc1ncc(-c2cnn(C3CCNCC3)c2)cc1-c1nc2cc(Cl)ccc2o1,-71.3% (active)
19,CCC1CCc2nc3sc(C(=O)Nc4ccccc4C)c(N)c3cc2C1 (stereo not given),2.97% (active)
20,C[N+]1(CCc2ccccc2)CCC(CCC2CC[N+](C)(CCc3ccccc3)CC2)CC1 (stereo not given),105%

row,SMILES,growth
1,CCCCCCCCOC(=O)c1c(C)[nH]c(/C=C2\N=C(c3ccc[nH]3)C=C2OC)c1C,4.96% (active)
2,CCCCC1=C(P(=O)(O)O)N[C@H](C(=O)O)CS1,103%
3,COc1ccc(-c2nc(SCC(=O)Nc3ccc(C(=O)/C=C/c4ccc(Cl)cc4)cc3)[nH]c(=O)c2C#N)cc1,105%
4,O=C(CN1C(=O)S/C(=C\C(Cl)=C\c2ccccc2)C1=O)NC1CCS(=O)(=O)C1 (stereo not given),18.6%
5,Cc1ccc([N+](=O)[O-])cc1NC(=O)Nc1cccc(F)c1,58.7%
6,C/C(=C/CCC(C)[C@@H]1CC[C@]2(C)C3=C(CC[C@@]12C)[C@@]1(C)CCC(=O)C(C)(C)[C@@H]1CC3)C(=O)O (stereo not given in full),-58.8% (active)
7,COc1ccc(C(=O)/C=C/c2cccc(Nc3ccnc4cc(Cl)ccc34)c2)cc1,51.7%
8,COc1cc(/C(C)=C(\c2ccc(Cl)cc2)c2ccc(OCCN3CCCC3)cc2)ccc1F,38.4%
9,CCOC(=O)c1ccc(N2NC(=O)/C(=C/c3ccc([N+](=O)[O-])o3)C2=O)cc1,85.5%
10,Cn1cnc([N+](=O)[O-])c1S(=O)(=O)Oc1ccc(Cl)cc1,-35.2% (active)
11,CCOC(=O)c1ccc(NC(=O)Nc2nccs2)cc1,-50.1% (active)
12,Cl[C@@H]1CCO[C@H](c2cc3ccccc3c3ccccc23)C1,92.9%
13,O=C(COc1cccc(/C=C2\Cc3ccccc3C2=O)c1)c1ccc(Cl)cc1,94.2%
14,O=C(Nc1ccc2c(c1)-c1ccccc1C2)C1CC(=O)N(c2ccc3c(c2)OCO3)C1 (stereo not given),112% [50 µM]
15,CCNC(=O)Nc1nc2ccc(Oc3ccnc(C(=O)NC)c3)cc2s1,94.7%
16,O=C(/C=C\c1cccc([N+](=O)[O-])c1)/C=C/c1cccc([N+](=O)[O-])c1,123%
17,CCS(=O)(=O)N[C@@H]1O[C@H](COC(C)=O)C(OC(C)=O)[C@H](OC(C)=O)C1OC(C)=O (stereo not given in full),117%
18,O=[N+]([O-])c1ccc2ncccc2c1Cl,11.6%
19,COc1cc(C(C)(C)C)cc(OC)c1C(O)(c1c(OC)cc(C(C)(C)C)cc1OC)c1c(OC)cc(C(C)(C)C)cc1OC,-63.7% (active)
20,Cn1cc(-c2ncnc3ccc(-c4cnc(Cl)c(NS(C)(=O)=O)c4)cc23)c2ccccc21,17.9%
